According to PubChem BioAssay (EPA / NIEHS):
“And” between values parts separate entries of the source, which are not always exact repeats. Equal values may be shown once. The source holds several records for some structures; these can differ, active in one and inactive in another. The source made the active and inactive calls. The calls were made as follows: active = hit-call score of the fitted dose curve at least 0.9, where 1 is the maximum; inactive = score below 0.9.

Each compound was assayed on E-selectin (Homo sapiens) (UniProt P16581) (assay: BSK_3C_Eselectin: BioMAP Diversity Plus: 3C Assay for Eselectin Biomarker Activity (AID 2283015)). Conditions: primary human endothelial cells (HUVEC); actives raise or lower the signal.
E-selectin (Homo sapiens), sequence (P16581 whole entry, looked up): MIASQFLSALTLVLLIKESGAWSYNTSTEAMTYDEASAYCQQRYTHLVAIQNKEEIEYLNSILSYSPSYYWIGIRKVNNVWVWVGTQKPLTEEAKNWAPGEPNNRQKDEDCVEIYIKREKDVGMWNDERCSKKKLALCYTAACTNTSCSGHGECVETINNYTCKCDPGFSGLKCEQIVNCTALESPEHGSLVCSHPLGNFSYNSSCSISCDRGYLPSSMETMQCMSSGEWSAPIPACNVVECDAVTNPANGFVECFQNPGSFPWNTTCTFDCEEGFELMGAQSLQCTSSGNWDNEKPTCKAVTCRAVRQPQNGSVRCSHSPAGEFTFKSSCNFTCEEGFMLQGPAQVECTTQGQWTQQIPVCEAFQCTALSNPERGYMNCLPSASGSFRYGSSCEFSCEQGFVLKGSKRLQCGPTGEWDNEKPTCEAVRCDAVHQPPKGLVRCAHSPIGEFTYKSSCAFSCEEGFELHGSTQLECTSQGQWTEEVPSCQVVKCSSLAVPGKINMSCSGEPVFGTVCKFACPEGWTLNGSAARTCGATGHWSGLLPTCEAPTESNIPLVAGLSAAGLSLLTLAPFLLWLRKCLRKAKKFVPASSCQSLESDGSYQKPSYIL
Method: BSK_3C is a cell-based, multiplexed-readout assay that uses umbilical vein endothelium, a human vascular primary cell, with measurements taken at 24 hours after chemical dosing in a 96-well plate.BSK_3C_Eselectin is an assay component measured in the BSK_3C assay. It measures E-selectin antibody related to regulation of gene expression using ELISA technology.Data from the assay component BSK_3C_Eselectin was analyzed into 1 assay endpoint. This assay endpoint, BSK_3C_Eselectin, was analyzed with bidirectional fitting relative to DMSO as the negative control and baseline of activity. Using a type of binding reporter, gain or loss-of-signal activity can be used to understand changes in the signaling as they relate to the gene SELE. Furthermore, this assay endpoint can be referred to as a primary readout, because this assay has produced multiple assay endpoints where this one serves a signaling function. To generalize the intended target to other relatable targets, this assay endpoint is annotated to the cell adhesion molecules intended target family, where the subfamily is selectins.
The levels of cell surface (or secreted, indicated by the prefix "s") biomarker endpoints were measured by ELISA. Overt cytotoxicity to cells in confluent adherent cultures (all systems other than the BT system) was assessed by measuring total protein levels using sulforhodamine B (SRB) staining in parallel cultures at the time of biomarker measurements, indicated as SRB endpoints. For proliferation assays for adherent cell types, individual cell types are cultured at sub-confluence and relative cell numbers quantified by SRB staining at time points optimized for each system (48 h: 3C and CASM3C systems; 72 h: BT and HDF3CGF systems; 96 h: SAg system). SRB was performed by staining cells with 0.1% SRB after fixation with 10% TCA and reading wells at 560 nm.Viability and proliferation of PBMC (T cells) was quantified by Alamar Blue reduction for the SAg and BT systems. For PBMC viability (referred to as PBMC Cytotoxicity within the assay endpoint names), cells were plated (75,000/well in a 96-well plate) and then chemical samples added for 1 h before addition of activators, SEB and TSST-1 (20 ng/mL final concentration each). Cells were incubated for 90 h. Then, Alamar Blue (20 uL/well) (Invitrogen, Cat DAL1100) was added for 6 h, and the plates were read with a fluorescence microplate reader at 546/580 nm (excitation/emission). For PBMC proliferation, cells were plated and activated as above but incubated for only 16 h prior to addition of Alamar Blue. Plates were read after 6 h.
CN(C)CCC(c1ccc(Cl)cc1)c1ccccn1 (stereo not drawn) was tested, and the outcome was “inactive”.
In the case of OC(C(F)(F)F)(C(F)(F)F)C(O)(C(F)(F)F)C(F)(F)F, the AC50 is reported as 21.5 µM (active) and 30 µM (active).
For COc1ccccc1Oc1c(NS(=O)(=O)c2ccc(C(C)(C)C)cc2)nc(-c2ncccn2)nc1OCCO, the outcome was “inactive”.
For CN(C)c1ccc(C(c2ccccc2)c2ccc(N(C)C)cc2)cc1, the AC50 was 3.29 µM (active).
In the case of CC(C)C1OCCN1CCOC(=O)NCCCCCCNC(=O)OCCN1CCOC1C(C)C (stereo not drawn), the outcome is reported as “inactive”.
CN(C)Cc1cc(C(C)(C)C)c(O)c(C(C)(C)C)c1 was tested, and the outcome was “inactive”.
For O=C(C(=O)c1ccccc1)c1ccccc1, the outcome was “inactive”.
For Sc1nc2ccccc2s1, the outcome was “inactive”.
CCCCCCCCCCCCCCCCCC[N+](C)(C)C was tested, and the AC50 was 5 µM (active).
CC[N+](CC)(CC(=O)Nc1c(C)cccc1C)Cc1ccccc1 (tested in a mixture with another compound) was tested, and the outcome was “inactive”.
With Oc1cccc2ccccc12 the outcome was “inactive”.
In the case of CC[N+](CC)(CC(=O)Nc1c(C)cccc1C)Cc1ccccc1, the outcome is reported as “inactive”.
CC(C)CC(=O)CC(C)CC(C)C (stereo not drawn) was tested, and the AC50 was 34.6 µM (active).
For CCCCCCC(O)CCCCCCCCCCC(=O)OC (stereo not drawn), the outcome was “inactive”.
For Cc1cccnc1, the outcome was “inactive”.
With Cc1cc(-n2nc3ccc(Cl)cc3n2)c(O)c(C(C)(C)C)c1 the outcome was “inactive”.
Cc1c(C(N)=O)cc([N+](=O)[O-])cc1[N+](=O)[O-] was tested, and the outcome was “inactive”.
With COc1ccc(C(=O)c2ccccc2O)c(O)c1 the outcome was “inactive”.
With O=[N+]([O-])c1cc(S(=O)(=O)Nc2ccccc2)ccc1Nc1ccccc1 the outcome was “inactive” and the AC50 was 13.3 µM (active).
In the case of CCC[Si](OC(C)=O)(OC(C)=O)OC(C)=O, the outcome is reported as “inactive”.
With CCCCC(CC)COC(=O)C=Cc1ccc(OC)cc1 (stereo not drawn) the AC50 was 27.5 µM (active) and 11.4 µM (active).
In the case of COc1cc(CNC(=O)CCCC/C=C/C(C)C)ccc1O, the outcome is reported as “inactive”.
In the case of CCCCCCCCCC/C=C/C1CC(=O)OC1=O (stereo not drawn), the outcome is reported as “inactive”.
COC(=O)/C=C\C(=O)OC was tested, and the AC50 was 13.6 µM (active).
With C1CN(CCOCCN2CCOCC2)CCO1 the outcome was “inactive”.
CCCCCCCCCCC1CO1 (stereo not drawn) was tested, and the AC50 was 34.8 µM (active).
In the case of CCC(C)=NO, the outcome is reported as “inactive”.
